Out of some 68,000 compounds screened, about 2,700 (4%) showed an effect of 50% or more. The sample holds strong results, similar compounds and a random draw of the others, so the mix is not that of the screen.
system: Plasmodium berghei; test: Screen against P. berghei liver stage (PbLuc), transformed with Luciferase, at 2uM; format: functional, HepG2; settings: tested at 2 uM

| Structure (SMILES) | INHIBITION [%] |
| --- | --- |
| COc1cccc(C(=O)NC(C)CCN2CCOCC2)c1F (configuration not stated) | -22.65 |
| CC(C)COC(C)C(=O)N1CCCCC1 (configuration not stated) | 30.68 |
| COc1ccc(CCN2CC(NCc3ncc[nH]3)CC2=O)cc1 (configuration not stated) | 45.41 |
| O=C(CS(=O)(=O)C1CCCC1)NC1CCCc2cc(OC(F)F)ccc21 (configuration not stated) | 14.88 |
| CCS(=O)(=O)N1CCCCC1c1nc(C(C)C)no1 (configuration not stated) | -28.84 |
| CN1CC2(CCN(C(=O)c3ccc4c(=O)n(C)cnc4c3)CC2)CC1=O | -7.68 |
| Cc1nn(C2CCS(=O)(=O)C2)c(O)c1Cc1ccccc1Cl (configuration not stated) | -0.89 |
| CN(CCCOc1ccccc1)C(=O)c1csc(-c2nnc[nH]2)n1 | 35.94 |
| CC(C)CC(C#N)NC(=O)COC1CCCCC1 (configuration not stated) | 30.23 |
| CCNC(=O)NCCCn1nc2ccccn2c1=O | -53.4 |
| CCn1c(NCc2cccnc2)nc2c(C)nn(C)c2c1=O | 24.79 |
| CN(C)C(=O)CN1C[C@H]2CC[C@@H](C1)N(Cc1cccc(Cl)c1Cl)C2 | -14.32 |
| COCCN1C(=O)[C@@H]2CC[C@H]1CN(Cc1nnc(C3CC3)o1)C2 | 29.18 |
| CCN(C)C1CCCc2nc(C)sc21 (configuration not stated) | 9.52 |
| CNC(=O)c1ccc(C(=O)N2CCCC(n3cc(C)cn3)C2)cn1 (configuration not stated) | 16.64 |
| CCS(=O)(=O)N1CCc2ccc(NC(=O)Nc3ccccc3C)cc21 | -7.56 |
| Cc1noc(C(C)C)c1C(=O)NCCCN1CCCC1 | -75.02 |
| O=C(NCCCc1ccc(F)cc1)c1ccc(N2CCOCC2)cc1 | -26.8 |
| CCc1nc(N2CCCN(c3ncccn3)CC2)c2cnn(C)c2n1 | 29.53 |
| CC(NC(=O)N1CCc2ccccc2C1)c1nncn1C (configuration not stated) | -56.96 |
| CC(=O)N[C@@H]1CN(Cc2oc3ccccc3c2C)C[C@H]1c1ccc(C)o1 | 3.92 |
| COC(=O)N1CCCC(C(=O)NCc2cc3cccc(OC)c3o2)C1 (configuration not stated) | 33.01 |

| Structure (SMILES) | INHIBITION [%] |
| --- | --- |
| Cc1ccc(OCC2CCCN(CC3CCOCC3)C2)cc1 (configuration not stated) | 60.13 |
| Cc1cc(-c2ccc(C(C)N3CCOCC3)cc2)cnc1N (configuration not stated) | -38.09 |
| O=C(NCCNc1ccccn1)Nc1cc(C(F)(F)F)c[nH]c1=O | -20.82 |
| CCCn1nc2c(cc1=O)CN(CC1CCCCO1)CC2 (configuration not stated) | 28.72 |
| CS(=O)(=O)NCc1n[nH]c2c1CCN(C(=O)c1ccsc1)C2 | 19.56 |
| O=C(Cc1cccs1)N1C[C@H]2CC[C@@H](C1)N(Cc1ccccn1)C2=O | 14.63 |
| Cc1ccc2cc(C3(O)CCN(C(=O)[C@@H]4CCCCN4)CC3)ccc2n1 | 53.98 |
| OC1(CN(Cc2cccnc2)C2CCCCC2)CNCCOC1 (configuration not stated) | 74.3 |
| Cc1ccc(N2CC[C@H]3O[C@@H](C(=O)N4CCCO4)CC[C@H]32)nn1 | -28.58 |
| O=S1(=O)COCCN1Cc1ccc(Cl)c(F)c1 | 51.45 |
| COc1cn(-c2ccccc2)nc1C(=O)NCCN1CCCC(C)C1 (configuration not stated) | 66.2 |
| Cc1cccc(N2CCCC3(C2)CN(S(C)(=O)=O)CCO3)c1 (configuration not stated) | -51.66 |
| COCCN1C(=O)CC[C@@H]2[C@H]1CCN2Cc1ccc(C)s1 | 10.17 |
| CC1=N[C@@]2(CC[C@@H]3CN(CC(=O)N(C)C)C[C@@H]32)C(=O)N1CC1CC1 | -25.29 |
| COc1ccnc(N2CCN(CC(O)CN3CCOCC3)CC2)n1 (configuration not stated) | 58.05 |
| O=C(c1cc(=O)c(OCc2ccccc2F)co1)N1CCSCC1 | 36.6 |
| Clc1ccc(C2(CNC3=NCCN3)CCCCC2)cc1 | 35.46 |
| COC(=O)c1sc2cccc(F)c2c1CNC(=O)C1CCCO1 (configuration not stated) | 50.3 |
| Cn1cc(CN2CCN(CC3(c4ccccc4)CC3)CC2)cn1 | 27.03 |
| Cc1csc2ncc(-c3ccnc(N4CCC[C@H](C(N)=O)C4)n3)c(=O)n12 | 43.16 |
| CC(CC(=O)Nc1ncn(CC(=O)N2CCCCCC2)n1)C1CC1 (configuration not stated) | 34.73 |
| Cc1cccc(CN2C[C@@H]3CN(C(=O)c4cnoc4C)C[C@@H]3C2=O)n1 | 35.89 |

| Structure (SMILES) | INHIBITION [%] |
| --- | --- |
| N#Cc1c(N2CCN(CC3CCOC3)CC2)nc2ccccn12 (configuration not stated) | 83.18 |
| O=C(NC1CCN(C2CC2)CC1)c1cc(Cl)ccc1-n1cnnn1 | 19.04 |
| COC(=O)NCC(=O)N1CCCn2nc(CN3CC[C@H](F)C3)cc2C1 | 52.85 |
| O=C(c1cscn1)N1C[C@H]2CCCC(OCc3cccnc3)[C@H]2C1 (some centres not stated) | -16.41 |
| CCc1cnc(CN(C(C)=O)C2CCN(CCc3cccs3)C2)o1 (configuration not stated) | -9.66 |
| Cc1csc2ncc(-c3ccnc(N4CCN(C)CC4)n3)c(=O)n12 | -23.11 |
| COc1ccc(N2CCN(C(=O)NC(C)c3nncn3C)CC2)cc1 (configuration not stated) | -11.34 |
| CC(C)C(=O)NCc1cc(Br)ccc1F | -64.91 |
| Cc1cc(C)nc(C2CCCN2C(=O)c2cnccn2)n1 (configuration not stated) | -48.89 |
| O=C(C1CCC1)N1C[C@@H]2CN(c3ccccc3)C(=O)[C@@H]2C1 | 49.07 |
| Cc1ccc(CNCc2nnc3n2CCCC3C(F)(F)F)s1 (configuration not stated) | -73.29 |
| CCN(Cc1ccncc1)CC1(O)CCN(C(=O)c2cnn(C)c2)C1 (configuration not stated) | 52.82 |
| COCC(=O)N1C[C@H]2CNC[C@@]2(C(=O)NCc2nc(C)cc(C)n2)C1 | 67.44 |
| Cc1cc(C)c(CNC(=O)Cc2ccc3c(c2)CCCC3)c(=O)[nH]1 | 4.18 |
| Cc1nc2c(c(N3CCCC(OCc4ccccn4)C3)n1)CCNCC2 (configuration not stated) | 20.71 |
| COc1cccc2c1CCC2NC(=O)NCc1csc(N(C)C)n1 (configuration not stated) | -57.02 |
| Cc1cnn(C2CN(CC(=O)N(C)Cc3ccc(C)o3)C2)c1 | 62.51 |
| N#Cc1ccccc1N1CCCN(C(=O)CCc2ccco2)CC1 | 75.56 |
| O=C1CC[C@H]2[C@H](CCN2C(=O)N2CCCC2)N1Cc1ccncc1 | -61.95 |
| NC(=O)c1sc2ccccc2c1C1CCN(S(=O)(=O)N2CCOCC2)C1 (configuration not stated) | -18.15 |
| Cc1ccc(OCC(=O)NC2CCN(S(C)(=O)=O)CC2)cc1 | 30.88 |
| CC(C)NC(=O)N1CCCCC1c1nnc2n1CCNC2 (configuration not stated) | -15.93 |

| Structure (SMILES) | INHIBITION [%] |
| --- | --- |
| Cc1noc(C)c1CCC(=O)Nc1ccn(C)n1 | -7.68 |
| O=C(COCc1ccccc1)N1CCCC1c1noc(C2CC2)n1 (configuration not stated) | 37.68 |
| Cn1ccnc1CN1CCC2(CC1)CC(Oc1cccnc1)C2 | 24.83 |
| CC(C)c1ncc2c(n1)CN(Cc1nc(Cc3ccccc3)no1)CC2 | 6.12 |
| O=C(c1cnccn1)N1C[C@@H]2OCC(=O)N(CC3CCCCC3)[C@@H]2C1 | -26.14 |
| Brc1cnc(NCCCOC2CCOCC2)nc1 | 21 |
| CCN(CC)S(=O)(=O)N1CCC(c2nccn2Cc2ccccn2)CC1 | -28.42 |
| c1ccc(CN2CCc3ncnc(C4CCOC4)c3CC2)nc1 (configuration not stated) | -4.2 |
| CN(C)CCCNC(=O)c1ccnc(OCc2ccccc2)c1 | 52.85 |
| CCn1ncc2[nH]c(-c3cc(OC)c(OC)cc3OC)nc21 | 13.04 |
| CC(=O)N1CCc2ccc(NC(=O)c3cn(C)nn3)cc2C1 | 29.65 |
| c1cc(-c2nnn3c2COC(CNCC2CCOCC2)C3)ccn1 (configuration not stated) | 86.79 |
| Cn1nccc1CN1CCOC(c2cccc(Nc3ccccn3)n2)C1 (configuration not stated) | -88.78 |
| CN(Cc1ccc(F)cc1)C(=O)Cn1nc(-c2ccc(F)cc2)oc1=O | -10.54 |
| Cc1cnc(NC2CCN(CC(=O)Nc3ccccc3)CC2)nc1C | 76.82 |
| COc1cccc(OCC2CCCN(C(=O)CCn3ccnc3)C2)c1 (configuration not stated) | 50.59 |
| CCCN(Cc1cccc(OCCO)c1)Cc1ccccc1OC | -135.42 |
| O=C(Nc1cc(F)ccc1OCC1CCCO1)NC1CC1 (configuration not stated) | 56.62 |
| CN(C)c1nc2c(c(=O)[nH]1)CCN(C(=O)c1c[nH]c(=O)c(Cl)c1)C2 | 33.9 |
| COc1cc(C(=O)N2CCCS2(=O)=O)ccc1C | 9.9 |
| COc1nc2ccccc2cc1C1CC(=O)Nc2n[nH]c(C3CCC3)c21 (configuration not stated) | 13.51 |
| CCn1nc(C)cc1C(=O)N1CCC(Nc2ccc(C)nn2)CC1 | -7.05 |

| Structure (SMILES) | INHIBITION [%] |
| --- | --- |
| O=C1O[C@@H]2CN(c3ncccn3)C[C@@H]2N1CCCc1ccc(F)cc1 | 17.48 |
| Cc1cccc(S(=O)(=O)N2CSCC2C(=O)NCC2CC2)c1 (configuration not stated) | 3.89 |
| CCS(=O)(=O)NCC1OCCc2cn(CC3CCOCC3)nc21 (configuration not stated) | 62.4 |
| O=S(=O)(c1ccccc1F)N1CCCCC1c1cc[nH]n1 (configuration not stated) | -16.62 |
| CCNC(=O)[C@@H]1C[C@H](NC(=O)c2cncnc2C)CN1Cc1ccsc1 | 12.78 |
| O=C(Cc1cccs1)N1CC(c2nc(-c3cnccn3)no2)C1 | 50.2 |
| CS(=O)(=O)c1cc(Cl)cnc1C1CCN(C(=O)C2CC2)CC1 | -14.56 |
| CCCOc1cc(C)ccc1NC(=O)NCCNC(C)=O | -3.26 |
| Cn1ccc(C(=O)N2CCC(c3cc(CCO)n(C)n3)C2)n1 (configuration not stated) | -14.3 |
| CN(C)c1ccc(NC(=O)NCc2ccccn2)cn1 | 17.39 |
| Clc1cccc(C[C@@H]2NCCC[C@@H]2Nc2ccccc2)c1 | 33.95 |
| CCCNC(=O)c1nc2c(o1)CN(C(=O)CN(C)C)C2 | -31.4 |
| Cc1noc(CC2CCN(C(=O)C(c3ccccc3C)N(C)C)CC2)n1 (configuration not stated) | 37 |
| Cc1ccc(CNC2CCCc3c2cnn3C)s1 (configuration not stated) | 28.51 |
| Cc1cc2c(cc1Cl)C=CC1(CCN(C(=O)N3CCOCC3)CC1)O2 | 57.47 |
| O=C(c1ccc(Cl)s1)N1CCCn2nc(CN3CC[C@H](F)C3)cc2C1 | -13.81 |
| CC(C)(C)c1coc([C@@H]2COCCN2Cc2ccccc2)n1 | 18.4 |
| CCC1=N[C@@]2(CC[C@@H]3CN(Cc4ccc(F)cc4)C[C@@H]32)C(=O)N1C | -22.23 |
| Nc1ncnc2[nH]c(N3CCCCC3)nc12 | -87.36 |

Source: ChEMBL document CHEMBL4513216, “Probing the Open Global Health Chemical Diversity Library for Multistage-Active Starting Points for Next-Generation Antimalarials” (ACS Infect Dis, 2020)
